This note sets out measurements from PubChem BioAssay (NCI).

Compounds without any hit were thinned out: in the full panel of roughly 83,000, 20% have a hit.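 Testing used 96-well plates and a 48-hour single-concentration exposure. Example: -40 means 40% of the starting cells died.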 Values without a mark were called inactive. The source made the active and inactive calls. How the source made its calls: active means growth percent below 10; inactive means the rest.

Among the test systems are SR leukemia; RPMI-8226 leukemia; OVCAR-8 ovarian; OVCAR-5 ovarian; OVCAR-4 ovarian; SK-OV-3 ovarian; IGROV1 ovarian; OVCAR-3 ovarian; HS 578T breast; NCI/ADR-RES ovarian.
Experiment in all cases: NCI-60 one-dose screen, 48 h (100 = growth as untreated, 0 = no growth, -100 = all killed)
Common to all, as to settings: 10 µM

Take `COc1ccc2[nH]c(=O)c(CSc3cccc(N)c3)cc2c1`: the growth is 39.1% with SR leukemia; 44.8% in the assay with RPMI-8226 leukemia; 59.2% in the assay on OVCAR-8 ovarian; 91.6% in the assay on OVCAR-5 ovarian; 49.8% in the assay on OVCAR-4 ovarian; 94.5% in the assay on SK-OV-3 ovarian. The growth with IGROV1 ovarian is 74.1%; with OVCAR-3 ovarian, 66.9%; in the assay on HS 578T breast, 95%; with NCI/ADR-RES ovarian, 73%.

Consider `N#Cc1c(NC(=O)c2ccc(C(F)(F)F)cc2)sc2c1CCC(O)=C2`, for which the growth with SR leukemia is 8.2% (active); with RPMI-8226 leukemia, 9.09% (active); with OVCAR-8 ovarian it was 28.9%; in the assay on OVCAR-5 ovarian, 82.8%; with OVCAR-4 ovarian, 41.6%; in the assay on SK-OV-3 ovarian, 17.9%. Besides, the growth with IGROV1 ovarian was 38.3%; in the assay on OVCAR-3 ovarian, 18.8%; in the assay with HS 578T breast, 12.3%; in the assay on NCI/ADR-RES ovarian, -33.5% (active).

On to `Cc1ccc(C(=O)N/C(=C2/OCCN2C)[P+](c2ccccc2)(c2ccccc2)c2ccccc2)cc1`, for which the growth in the assay on SR leukemia was 79.5%; in the assay on RPMI-8226 leukemia, 25.6%; in the assay with OVCAR-8 ovarian it was 80.5%; in the assay with OVCAR-5 ovarian, 96.3%; with OVCAR-4 ovarian it was 69.8%; in the assay with SK-OV-3 ovarian, 104%. The growth with IGROV1 ovarian was 69.9%; in the assay on OVCAR-3 ovarian it was 54.5%; in the assay with HS 578T breast, 79.6%; in the assay with NCI/ADR-RES ovarian, 101%.

`O=C(Nc1nc2ccccc2s1)c1ccc(Br)cc1`: the growth in the assay on SR leukemia is 80.1%; in the assay with RPMI-8226 leukemia, 64.2%; in the assay with OVCAR-8 ovarian it was 98.5%; in the assay with OVCAR-5 ovarian, 92.9%; in the assay with OVCAR-4 ovarian, 80.6%; in the assay with SK-OV-3 ovarian it was 104%. The growth was 75.1% with IGROV1 ovarian, 111% with OVCAR-3 ovarian, 95.5% in the assay on HS 578T breast and 76.7% in the assay on NCI/ADR-RES ovarian.

With `CN(CCO)c1oc(-c2ccccc2)nc1[P+](c1ccccc1)(c1ccccc1)c1ccccc1`, the growth in the assay with SR leukemia is 5.21% (active); in the assay with RPMI-8226 leukemia it was 7.8% (active); with OVCAR-8 ovarian it was 12.3%; in the assay on OVCAR-5 ovarian it was 16.2%; in the assay on OVCAR-4 ovarian it was 15.1%; in the assay with SK-OV-3 ovarian, -13.5% (active). Besides, the growth in the assay with IGROV1 ovarian was 6.36% (active); with OVCAR-3 ovarian, -0.969% (active); in the assay with HS 578T breast it was -11.4% (active); with NCI/ADR-RES ovarian, 96.6%.

As for `O=c1c2ccccc2nc(COc2ccccc2)n1/N=C/c1ccc(F)cc1`, the growth in the assay on SR leukemia was 78.2%; in the assay with RPMI-8226 leukemia, 71.7%; in the assay on OVCAR-8 ovarian, 94.4%; with OVCAR-5 ovarian it was 94.2%; with OVCAR-4 ovarian, 76.9%; in the assay with SK-OV-3 ovarian it was 114%. Also, the growth with IGROV1 ovarian is 105%; in the assay on OVCAR-3 ovarian it was 114%; in the assay on HS 578T breast it was 90.5%; with NCI/ADR-RES ovarian, 90.8%.

As to `COc1ccc(/C=N/N=C(\C)c2ccc3c(c2)Nc2ccccc2S3)cc1O`, the growth in the assay with SR leukemia was 32.6%; in the assay on RPMI-8226 leukemia, 28.3%; with OVCAR-8 ovarian, 62.8%; with OVCAR-5 ovarian, 71.4%; in the assay on OVCAR-4 ovarian it was 41.7%; in the assay on SK-OV-3 ovarian, 87.3%. Besides, the growth in the assay on IGROV1 ovarian is 70.1%; with OVCAR-3 ovarian, 72.8%; with HS 578T breast it was 73.7%; in the assay with NCI/ADR-RES ovarian, 34.8%.

Turning to `O=c1[nH]c2ccc(Cl)cc2cc1CSc1ccc(Nc2nccc(-c3ccc(Cl)cc3)n2)cc1`, the growth with SR leukemia is 54.2%; in the assay with RPMI-8226 leukemia it was 73%; in the assay on OVCAR-8 ovarian, -0.363% (active); in the assay on OVCAR-5 ovarian, 81.3%; with OVCAR-4 ovarian, -59.9% (active); with SK-OV-3 ovarian it was 122%. The growth in the assay with IGROV1 ovarian was 84.7%; in the assay on OVCAR-3 ovarian it was -63.1% (active); with HS 578T breast it was 56.8%; with NCI/ADR-RES ovarian, 50.2%.

Consider `O=c1c2ccccc2nc(COc2ccccc2)n1/N=C/c1ccc(N2CCOCC2)cc1`, for which the growth is 95.1% with SR leukemia; 88.8% with RPMI-8226 leukemia; 33.1% with OVCAR-8 ovarian; 93.3% in the assay with OVCAR-5 ovarian; 40.4% in the assay on OVCAR-4 ovarian; 64.5% in the assay on SK-OV-3 ovarian. The growth was 56.9% with IGROV1 ovarian, 85.2% with OVCAR-3 ovarian, 41.2% in the assay on HS 578T breast and 58.1% with NCI/ADR-RES ovarian.

Turning to `COC(=O)c1c(C(=O)OC)c2n(c1C)[C@@H]([C@@H](C)[C@H]1CC[C@H]3[C@@H]4CCC5=CC(=O)CC[C@]5(C)[C@H]4CC[C@]13C)SC2`, the growth in the assay with SR leukemia is 17.9%; in the assay with RPMI-8226 leukemia, -11.5% (active); with OVCAR-8 ovarian, 26.7%; with OVCAR-5 ovarian, 54.2%; in the assay with OVCAR-4 ovarian, 38.5%; with SK-OV-3 ovarian, 48.7%. In addition, the growth with IGROV1 ovarian is 75.9%; in the assay on OVCAR-3 ovarian, 51.4%; in the assay on HS 578T breast, 56.6%; in the assay with NCI/ADR-RES ovarian it was 7.08% (active).

As to `CCOc1ccc(/C=N/NC(=O)Cn2nc(Cc3ccc([N+](=O)[O-])cc3)c3onc(C)c3c2=O)cc1`, the growth was 62.7% with SR leukemia; 68.9% in the assay with RPMI-8226 leukemia; -16.5% (active) in the assay with OVCAR-8 ovarian; 43.8% with OVCAR-5 ovarian; -34.8% (active) in the assay on OVCAR-4 ovarian; 91.3% with SK-OV-3 ovarian. Also, the growth with IGROV1 ovarian was 27.6%; in the assay with OVCAR-3 ovarian it was -37.5% (active); with HS 578T breast, -7.55% (active); in the assay with NCI/ADR-RES ovarian it was 19.4%.

Take `COc1cc(NC(=O)CSc2nnc(-c3ccc4nc(-c5ccc(Cl)cc5)[nH]c4c3)o2)cc(OC)c1OC`: the growth in the assay with SR leukemia was 48%; in the assay on RPMI-8226 leukemia it was 21.3%; in the assay with OVCAR-8 ovarian it was 42.1%; with OVCAR-5 ovarian, 132%; with OVCAR-4 ovarian it was 61.9%; in the assay on SK-OV-3 ovarian, 101%. Further, the growth was 73.8% with IGROV1 ovarian, 71.8% in the assay on OVCAR-3 ovarian, 50.6% with HS 578T breast and 99.8% with NCI/ADR-RES ovarian.

`O=c1[nH]c2ccc(Cl)cc2cc1CSc1ccc(Nc2nccc(-c3ccc4ccccc4c3)n2)cc1`: the growth in the assay with SR leukemia was 88%; with RPMI-8226 leukemia, 69.1%; in the assay with OVCAR-8 ovarian, 9.55% (active); with OVCAR-5 ovarian it was 95%; in the assay on OVCAR-4 ovarian, -25.7% (active); in the assay with SK-OV-3 ovarian, 126%. Further, the growth in the assay on IGROV1 ovarian is 99.4%; with OVCAR-3 ovarian, -1.45% (active); with HS 578T breast, 66.2%; in the assay with NCI/ADR-RES ovarian it was 59.8%.

With `CC(=O)Nc1ccc(-c2cn(-c3cccc(C(=O)Nc4cccc(OC(F)(F)F)c4)c3)nn2)cn1`, the growth in the assay with SR leukemia is 97.8%; in the assay on RPMI-8226 leukemia, 96%; with OVCAR-8 ovarian, 57.1%; in the assay with OVCAR-5 ovarian it was 108%; with OVCAR-4 ovarian, 102%; with SK-OV-3 ovarian, 93.9%. The growth is 108% in the assay on IGROV1 ovarian, 110% with OVCAR-3 ovarian, 53.7% in the assay with HS 578T breast and 97.7% with NCI/ADR-RES ovarian.
